Experimental findings from PubChem BioAssay (NCI) are described below.

This is part of a sample that, as a whole, favours compounds with a hit. Of some 83,000 tested, about 20% had one in any assay.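 Values shown are percent growth following 48 h exposure of cells in 96-well plates to a single concentration of compound; below 10 was considered active.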 Unmarked numbers belong to inactive results. Active and inactive are the calls of the source.

One assay relates to CCRF-CEM leukemia. Nature of the assay: NCI-60 one-dose screen, 48 h (100 = growth as untreated, 0 = no growth, -100 = all killed). To be noted: 10 µM unless noted.
For `CN(C)CCN(C)c1ccc2ncc(C#Cc3cncc(C(=O)Nc4ccc(CN5CCN(C)CC5)c(C(F)(F)F)c4)c3)n2n1`, the growth was 7.73% (active). In the case of `CCO/C=N/C1=C(C#N)C(c2ccc(F)cc2)c2sc3c(CC)cccc3c2O1` (stereo unspecified), the growth is 13.1%. The same measure, in the same setting: under `COc1ccc(/C=C/C(=O)c2cccc(NC(=O)CSc3nc4ccccc4c(=O)n3-c3ccccc3)c2)cc1OC` stands 115%.

Take `CCN1CCN(Cc2cn(-c3ccc(S(N)(=O)=O)cc3)nn2)CC1`: the growth was 104%. Same read-out and setting: as for `Cc1cccc2c3c(sc12)C(c1ccc(Cl)cc1)c1c(nc(CC(=O)Nc2ccccc2)[nH]c1=O)O3` (stereo unspecified), the figure is 59%; as for `C=C=COc1cccc(/C(N)=N/C(N)=N/c2nc3ccccc3s2)c1`, 32%. For `Cc1cc2nc(C(Cl)Cl)nc(-c3cccs3)n2n1`, the growth is 59.8%.

The subject of another assay is MOLT-4 leukemia. The assay is described as above. To be noted: 10 µM unless noted.
With `COc1cc(-c2nnc(SCc3ccc(O)c4ncccc34)n2-c2ccccc2)cc(OC)c1OC`, the growth was 4.98% (active). Same read-out and setting: as for `CN1c2ccccc2Sc2cc(C=C(C#N)C#N)ccc21`, the figure is 84.8%; as for `CC(=O)N(C)C1CCc2c(sc(NC(=O)c3ccc(C(C)(C)C)cc3)c2C(N)=O)C1` (stereo unspecified), 75.2%; as for `COc1cc(/C=N/NC(=O)c2cn(C3CC3)c3c(OC)c(N4CC5CCCNC5C4)c(F)cc3c2=O)ccc1O` (stereo unspecified), 2.34% (active). As to `CC1(C)[C@@H](O)CC[C@]2(C)[C@H]3CC[C@@H]4[C@H]5[C@H](C(=O)/C=C\c6ccc([N+](=O)[O-])cc6)CC[C@]5(O)CC[C@@]4(C)[C@]3(C)CC[C@@H]12`, the growth was 22.9%. Same read-out and setting: under `CCCCCc1ccc(S(=O)(=O)Nc2cccc(-c3csc(NC(=O)CN4CCN(C)CC4)n3)c2)cc1` stands 20.8%; under `O=S(=O)(NCCNc1nccc(-n2cnc3ccccc32)n1)c1ccc(Br)cc1`, 95.9%; under `COc1ccccc1-n1cc(C#N)c(N)c1C(=O)c1ccc(Br)cc1`, 61.4%. Same read-out and setting: under `COc1cc2oc(-c3cccc(C(=O)N[C@@H](CC(C)C)C(=O)OC(C)(C)C)c3)cc(=O)c2c(OC)c1OC` stands 62.1%. Regarding `CC1(C)CC[C@]23CC[C@]4(C)[C@H](CC[C@@H]5[C@@]6(C)CCCN(CO)C(C)(C)[C@@H]6CC[C@]54C)[C@H]2[C@H]1OC3`, the growth is 35.4%.

As for `CCOC(=O)c1c(NC(=O)c2ccccc2C(F)(F)F)sc2c1CCC(=O)C2`, the growth is 94.2%. Turning to `COc1ccc(N2C(=O)c3cc(Cl)ccc3NC2SCc2ccccc2)cc1` (stereo unspecified), the growth is 84.5%. The same measure, in the same setting: as for `CCCCCc1ccc(S(=O)(=O)Nc2cccc(-c3csc(NC(=O)CNCCN(C)C)n3)c2)cc1`, the figure is 61.8%. As for `O=C1CCCc2nc(Nc3ccc(S(=O)(=O)Nc4ccc([N+](=O)[O-])cc4)cc3)ncc21`, the growth was 101%. Consider `Clc1nc2ccccc2nc1-c1nnc(C2CCCCC2)o1`, for which the growth is 109%. On to `Cc1ccc(C2=NN(C)C(=O)C3(CCCC3)C2)cc1`, for which the growth is 102%.

Turning to `O=C1[C@H]2Cc3c([nH]c4ccccc34)[C@@H](c3c(Cl)cccc3Cl)N2C(=O)CN1C1CCN(CC2CCCCC2)CC1`, the growth was 54.6%.

As for `NC(=O)c1cccc(-n2ccc3cc(NC(=O)Nc4ccc(N5CCOCC5)c(C(F)(F)F)c4)ccc32)n1`, the growth is -38.9% (active). On the same count and under the same terms, as for `COc1ccc(N2CCN(C3=C(Cl)C(=O)C(C)=C(C)C3=O)CC2)cc1`, the figure is 53.7%. Still for that read-out and setting: as for `C=C(C=O)[C@@H]1CC[C@]2(C)[C@H](C(=O)C=C3[C@H]4C[C@](C)(C(=O)OC)CC[C@]4(C)CC[C@]32C)[C@@]1(C)CCC#N`, the figure is 0.0515% (active); as for `CCOc1ccc(C(=O)Nc2ncc(Cc3ccc(F)cc3)s2)cc1`, 18.7%. The same measure, in the same setting: under `Cc1ccc(-c2cc3nc(C(Cl)Cl)nc(-c4cccs4)n3n2)cc1` stands 98.6%; under `CCOC(=O)c1c(N)c(C#N)cn1-c1cc(OC)c(OC)c(OC)c1`, 102%. For the compound `CC(=O)C1=C(C)NC(NNC(N)=S)=NC1c1ccccc1` (stereo unspecified), the growth is 114%. Turning to `NS(=O)(=O)c1ccc(Nc2nc(N/N=C/c3ccccn3)nc(Nc3ccccc3)n2)cc1`, the growth was 3.13% (active).

On to `Oc1cccc2ccc(-c3nnc(SCc4ccc(O)c5ncccc45)o3)nc12`, for which the growth is 17.4%.

Regarding `O=C1CCCC2=C1C(c1c[nH]c3ccc(Br)cc13)Cc1cc(Br)ccc1N2` (stereo unspecified), the growth was 21.5%. Still for that read-out and setting: as for `COC(=O)c1[nH]nc2c1C1(C(=O)N(C)c3ccccc31)C(C#N)=C(N)O2` (stereo unspecified), the figure is 112%.

With `CC1=NC2=NC(=O)/C(=C3/N=C(C)C=C(c4ccccc4)N3N)NN2C(c2ccccc2)=C1`, the growth is 104%. On to `Nc1cc(-c2c[nH]c3ccc(Br)cc23)nc2cc(-c3c[nH]c4ccc(Br)cc34)nn12`, for which the growth is -3.94% (active). For the compound `O=S(=O)(NCCNc1nccc(-n2cnc3ccccc32)n1)c1ccc(Cl)cc1`, the growth is 103%. The same measure, in the same setting: as for `COc1ccc(Cn2cc3c(c2-c2cc(OC)c(OC)c(OC)c2)CCc2c(CN4CCOCC4)noc2-3)cc1`, the figure is 22.7%. Turning to `CN(C)CCN(C)c1ccc2ncc(C#Cc3cncc(C(=O)Nc4ccc(CN5CCN(C)CC5)c(C(F)(F)F)c4)c3)n2n1`, the growth is 3.55% (active). For the compound `CCO/C=N/C1=C(C#N)C(c2ccc(F)cc2)c2sc3c(CC)cccc3c2O1` (stereo unspecified), the growth is 19.8%. With `COc1ccc(/C=C/C(=O)c2cccc(NC(=O)CSc3nc4ccccc4c(=O)n3-c3ccccc3)c2)cc1OC`, the growth was 91.1%.

`CCN1CCN(Cc2cn(-c3ccc(S(N)(=O)=O)cc3)nn2)CC1`: the growth was 104%.

Regarding `Cc1cccc2c3c(sc12)C(c1ccc(Cl)cc1)c1c(nc(CC(=O)Nc2ccccc2)[nH]c1=O)O3` (stereo unspecified), the growth was 83.4%.

As for `C=C=COc1cccc(/C(N)=N/C(N)=N/c2nc3ccccc3s2)c1`, the growth is 47.4%.

For `Cc1cc2nc(C(Cl)Cl)nc(-c3cccs3)n2n1`, the growth was 21.3%.
